Measurements taken from PubChem BioAssay (NCATS).
Results filed as inconclusive are left out. Activity calls are given as the source filed them. Calls follow the shape of the dose curve; as a rule, active = well fitted inhibition curve with a large enough effect; inconclusive = small, poorly fitted or top-dose-only effect; inactive = flat fitted curve, though single readings scatter.

Columns and labels:
Test in all cases: qHTS profiling for inhibitors of Plasmodium falciparum proliferation (AID 504749); also: nearly all actives have a fitted effect of over 60% in size
Conditions in all cases: P. falciparum in erythrocytes, SYBR Green DNA, 72 h; series mostly up to 28.7 µM
CP266 = tested on: CP266
Procedure, shortened: (§1)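 Readout was DNA-dye fluorescence from lysed cultures, ex 485/em 535 nm. Parasitized red cells had grown 72 h with compound; data scaled between 0.29 uM artemisinin and DMSO wells and corrected using vehicle-only plates.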

CP268 = tested on: CP268
Procedure, shortened: as §1

CP269 = tested on: CP269
Procedure, shortened: as §1

CP286 = tested on: CP286
Procedure, shortened: as §1

CP291 = tested on: CP291
Procedure, shortened: as §1

CP297 = tested on: CP297
Procedure, shortened: as §1

CP305 = tested on: CP305
Procedure, shortened: as §1

CP315 = tested on: CP315
Procedure, shortened: as §1

CP325 = tested on: CP325
Procedure, shortened: as §1

CP329 = tested on: CP329
Procedure, shortened: as §1

CP335 = tested on: CP335
Procedure, shortened: as §1

DFO2036 = tested on: DFO2036
Procedure, shortened: as §1

DIV14 = tested on: DIV14
Procedure, shortened: as §1

DIV17 = tested on: DIV17
Procedure, shortened: as §1

DIV30 = tested on: DIV30
Procedure, shortened: as §1

Dd2 = tested on: Dd2
Procedure, shortened: as §1

ECU = tested on: ECU
Procedure, shortened: as §1

FAB9 = tested on: FAB9
Procedure, shortened: as §1

GB4 = tested on: GB4
Procedure, shortened: as §1

HB3 = tested on: HB3
Procedure, shortened: as §1

ICS = tested on: ICS
Procedure, shortened: as §1

JCK = tested on: JCK
Procedure, shortened: as §1

N140 = tested on: N140
Procedure, shortened: as §1

P93_24 = tested on: P93_24
Procedure, shortened: as §1

P94_40 = tested on: P94_40
Procedure, shortened: as §1

PAD = tested on: PAD
Procedure, shortened: as §1

PC15 = tested on: PC15
Procedure, shortened: as §1

PC26 = tested on: PC26
Procedure, shortened: as §1

PC49 = tested on: PC49
Procedure, shortened: as §1

SC27B = tested on: SC27B
Procedure, shortened: as §1

TAB109 = tested on: TAB109
Procedure, shortened: as §1

TAB113 = tested on: TAB113
Procedure, shortened: as §1

TAB165 = tested on: TAB165
Procedure, shortened: as §1

W2 = tested on: W2
Procedure, shortened: as §1

Measured: Potency

C=C1[C@@H]2CC[C@H](C2)C1(C)C
inactive: all assays above
